Compounds without any hit were thinned out: in the full panel of roughly 83,000, 20% have a hit.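 48-hour exposure, single concentration, 96-well plates; percent growth endpoint where 0 means no net growth. Active: below 10.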 The source made the active and inactive calls.
Assays:
Assay in all cases: NCI-60 one-dose screen, 48 h (100 = growth as untreated, 0 = no growth, -100 = all killed)
Details in all cases: 10 µM unless noted
NCI-H23 lung = tested on: NCI-H23 lung
NCI-H226 lung = tested on: NCI-H226 lung
NCI-H322M lung = tested on: NCI-H322M lung
HOP-62 NSCLC = tested on: HOP-62 NSCLC
NCI-H460 lung = tested on: NCI-H460 lung
NCI-H522 lung = tested on: NCI-H522 lung
A549/ATCC NSCLC = tested on: A549/ATCC NSCLC
786-0 renal = tested on: 786-0 renal
COLO 205 colon = tested on: COLO 205 colon
DU-145 prostate = tested on: DU-145 prostate
K-562 leukemia = tested on: K-562 leukemia
MDA-MB-231 breast = tested on: MDA-MB-231 breast
RXF 393 renal = tested on: RXF 393 renal
SF-268 CNS = tested on: SF-268 CNS
SF-295 CNS = tested on: SF-295 CNS
SF-539 CNS = tested on: SF-539 CNS
UACC-257 melanoma = tested on: UACC-257 melanoma
M14 melanoma = tested on: M14 melanoma
MALME-3M melanoma = tested on: MALME-3M melanoma

Measured: growth

Cc1nn(-c2ccccc2)c2ncnc(N/N=C/c3cccc(O)c3)c12
inactive: NCI-H23 lung 61.3% | NCI-H226 lung 80.5% | NCI-H322M lung 73.1% | HOP-62 NSCLC 44.3% | NCI-H460 lung 15.7% | NCI-H522 lung 25.4% | A549/ATCC NSCLC 57.7% | 786-0 renal 66.7% | COLO 205 colon 57.1% | DU-145 prostate 67.9% | K-562 leukemia 13.4% | MDA-MB-231 breast 70.8% | RXF 393 renal 16.6% | SF-268 CNS 55.9% | SF-295 CNS 46.5% | SF-539 CNS 50.4% | UACC-257 melanoma 62.8% | M14 melanoma 28.6%

COc1cccc(C(=O)Nc2cccc(C#Cc3cccc4[nH]nc(N)c34)c2)c1
active: RXF 393 renal -19.5%
inactive: NCI-H23 lung 66.7% | NCI-H226 lung 49.2% | NCI-H322M lung 84.2% | HOP-62 NSCLC 63.4% | NCI-H460 lung 44.8% | NCI-H522 lung 21.1% | A549/ATCC NSCLC 51.1% | 786-0 renal 80.2% | COLO 205 colon 67.6% | DU-145 prostate 70.8% | MALME-3M melanoma 79.4% | MDA-MB-231 breast 38.6% | SF-268 CNS 53% | SF-295 CNS 54.9% | SF-539 CNS 36.1% | UACC-257 melanoma 82.8% | M14 melanoma 32.6%

NC(N)=Nc1ccc(Oc2cccc(Nc3ccc(Cl)cc3)c2)cn1
active: NCI-H322M lung -3.11% | HOP-62 NSCLC -21.3% | NCI-H460 lung -72.6% | NCI-H522 lung -30.1% | COLO 205 colon -64.4% | DU-145 prostate -18.1% | K-562 leukemia -68.5% | RXF 393 renal 1.19% | SF-295 CNS -75.1%
inactive: NCI-H23 lung 29.1% | NCI-H226 lung 29.6% | A549/ATCC NSCLC 24.8% | 786-0 renal 35.4% | MDA-MB-231 breast 10.7% | SF-268 CNS 41.3% | SF-539 CNS 73.3% | UACC-257 melanoma 28.4% | M14 melanoma 42.2%

NC(=O)c1cccc(C#CCNC[C@H]2C[C@@H](n3ccc4c(Cl)ncnc43)[C@H](O)[C@@H]2O)c1
inactive: NCI-H23 lung 99% | NCI-H226 lung 99.1% | NCI-H322M lung 94.2% | HOP-62 NSCLC 106% | NCI-H460 lung 113% | NCI-H522 lung 97.3% | A549/ATCC NSCLC 101% | 786-0 renal 101% | COLO 205 colon 116% | DU-145 prostate 108% | K-562 leukemia 111% | MDA-MB-231 breast 101% | RXF 393 renal 107% | SF-268 CNS 102% | SF-295 CNS 105% | SF-539 CNS 98.9% | UACC-257 melanoma 98.2% | M14 melanoma 104%

Cc1nn(-c2ccccc2)c2ncnc(N/N=C/c3ccccc3O)c12
active: NCI-H460 lung 6.19% | RXF 393 renal -20.4% | SF-268 CNS 8.32% | SF-295 CNS 7.98% | SF-539 CNS -1.39% | UACC-257 melanoma 9.8% | M14 melanoma 0.329%
inactive: NCI-H23 lung 14.3% | NCI-H226 lung 14.8% | NCI-H322M lung 14.1% | HOP-62 NSCLC 10.2% | NCI-H522 lung 23.1% | A549/ATCC NSCLC 11.7% | 786-0 renal 11% | COLO 205 colon 10.5% | DU-145 prostate 21% | K-562 leukemia 15% | MDA-MB-231 breast 29.7%

CC(C)(C)c1ccc(CC(=O)Nc2sc3c(c2C(N)=O)CCC(=O)C3)cc1
active: NCI-H23 lung 7.26% | NCI-H460 lung 6.79% | NCI-H522 lung -49.3% | COLO 205 colon -34.4% | MDA-MB-231 breast -20.2% | RXF 393 renal -12.5% | SF-539 CNS -36.4% | UACC-257 melanoma -10.8% | M14 melanoma 7.16%
inactive: NCI-H226 lung 11.4% | NCI-H322M lung 44% | HOP-62 NSCLC 30.5% | A549/ATCC NSCLC 17.1% | 786-0 renal 29.1% | DU-145 prostate 26.4% | SF-268 CNS 26% | SF-295 CNS 10.1%

COc1cc2oc(-c3cccc(C(=O)N[C@@H](CC(C)C)C(=O)OC(C)(C)C)c3)cc(=O)c2c(OC)c1OC
inactive: NCI-H23 lung 60.6% | NCI-H226 lung 72.6% | NCI-H322M lung 90.4% | HOP-62 NSCLC 43.4% | NCI-H460 lung 37.8% | NCI-H522 lung 83.1% | 786-0 renal 67.9% | COLO 205 colon 92.8% | DU-145 prostate 72.8% | K-562 leukemia 36.7% | MALME-3M melanoma 96.3% | MDA-MB-231 breast 72.1% | RXF 393 renal 86.2% | SF-268 CNS 83.8% | SF-295 CNS 52.3% | SF-539 CNS 88.6% | UACC-257 melanoma 112% | M14 melanoma 93.7%

NC(N)=Nc1ccc(Oc2cccc(NC(N)=Nc3ccc(Br)c(C(F)(F)F)c3)c2)cc1
inactive: NCI-H23 lung 54.4% | NCI-H226 lung 68.6% | NCI-H322M lung 57.8% | HOP-62 NSCLC 53.3% | NCI-H460 lung 24.3% | NCI-H522 lung 35.7% | 786-0 renal 76.5% | COLO 205 colon 27.9% | DU-145 prostate 72.6% | K-562 leukemia 29.3% | MALME-3M melanoma 67.5% | MDA-MB-231 breast 61.4% | SF-268 CNS 18.8% | SF-295 CNS 40.5% | SF-539 CNS 39.8% | UACC-257 melanoma 54.8%

Nc1nc(N)c2c(n1)NC(c1ccc(C(F)(F)F)cc1)CC(c1ccc(Nc3nc(NCCO)nc(N4CCOCC4)n3)cc1)=N2 (centres undefined)
inactive: NCI-H23 lung 72.8% | NCI-H226 lung 70.2% | NCI-H322M lung 95.6% | HOP-62 NSCLC 47.1% | NCI-H460 lung 48.3% | NCI-H522 lung 52.5% | A549/ATCC NSCLC 74.4% | 786-0 renal 62.7% | COLO 205 colon 71.1% | DU-145 prostate 79.2% | K-562 leukemia 17.9% | MDA-MB-231 breast 80.8% | RXF 393 renal 67.9% | SF-268 CNS 63.6% | SF-295 CNS 73.2% | SF-539 CNS 75.3% | UACC-257 melanoma 80.2% | M14 melanoma 71.7%

Reference: PubChem BioAssay (NCI)
